Measurements reported in PMC8384837, “Expanding the binding specificity for RNA recognition by a PUF domain”.

Molecular target: PUM1 PUF domain R5-RRS (Homo sapiens, UniProt Q14671 828-1176, C1007R;Q1011S)
Assay: yeast three-hybrid, YBZ-1, SC-Leu-His + 0.5 mM 3-AT, 4 days
Conditions: tags: N-Gal4 AD-HA kept; label: inside an RPR1-promoter hybrid RNA with tandem MS2 sites; ssRNA
How it was run: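 A centromeric plasmid in strain YBZ-1 co-expressed Pumilio-1 PUF domain libraries, randomized at the three base-contacting residues of each repeat, with matching RNA elements; the strain carries a LexA–MS2 coat fusion and a HIS3 reporter. After four days on SC-Leu (input) or SC-Leu-His + 0.5 mM 3-AT (selection), the repeat regions were PCR-amplified and Illumina-sequenced. The interaction score is the log change in variant frequency from input to selection, using log2 and a pseudocount of 1 where absent.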

Chain of PUM1 PUF domain R5-RRS (Q14671 828-1176 C1007R/Q1011S): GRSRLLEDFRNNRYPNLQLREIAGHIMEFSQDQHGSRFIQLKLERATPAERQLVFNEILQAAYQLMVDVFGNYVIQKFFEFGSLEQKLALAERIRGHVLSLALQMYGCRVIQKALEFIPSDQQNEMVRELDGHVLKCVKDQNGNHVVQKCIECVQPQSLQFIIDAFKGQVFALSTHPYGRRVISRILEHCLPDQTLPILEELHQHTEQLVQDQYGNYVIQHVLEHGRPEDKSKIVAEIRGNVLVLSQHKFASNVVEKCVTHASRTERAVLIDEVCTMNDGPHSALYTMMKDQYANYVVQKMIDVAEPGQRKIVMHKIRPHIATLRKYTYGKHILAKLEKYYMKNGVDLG

| Sequence | binding signal |
| --- | --- |
| GGCUAGAACUAGUGGAUCCCCCGGCGCCCGGCGGCUCGAGCCCGGGUAAGUGUAAAUAGUCUGCAUGCCGCCGGGCGCCAUGCCUGCAGGUCGACUCUAGAAAACAUG | 2.42 log2 enrichment (interaction score) |
| GGCUAGAACUAGUGGAUCCCCCGGCGCCCGGCGGCUCGAGCCCGGGUAAGUGUGAAUAGUCUGCAUGCCGCCGGGCGCCAUGCCUGCAGGUCGACUCUAGAAAACAUG | 1.53 log2 enrichment (interaction score) |
| GGCUAGAACUAGUGGAUCCCCCGGCGCCCGGCGGCUCGAGCCCGGGUAAGUGUUAAUAGUCUGCAUGCCGCCGGGCGCCAUGCCUGCAGGUCGACUCUAGAAAACAUG | 4.6 log2 enrichment (interaction score) |
| GGCUAGAACUAGUGGAUCCCCCGGCGCCCGGCGGCUCGAGCCCGGGUAAGUGUCAAUAGUCUGCAUGCCGCCGGGCGCCAUGCCUGCAGGUCGACUCUAGAAAACAUG | 4.44 log2 enrichment (interaction score) |
